Consider 13 compounds from PubChem BioAssay (NCATS).

SMILES strings stand for the structures. Results filed as inconclusive are left out. A call without a number means that no potency is given here. Activity calls are given as the source filed them. The call rests on the fitted dose curve; in most records, active means well fitted inhibition curve with a large enough effect; inconclusive means small, poorly fitted or top-dose-only effect; inactive means flat fitted curve, though single readings scatter.

Calcium and integrin-binding protein 1 (Homo sapiens), sequence (Q99828 whole entry, looked up): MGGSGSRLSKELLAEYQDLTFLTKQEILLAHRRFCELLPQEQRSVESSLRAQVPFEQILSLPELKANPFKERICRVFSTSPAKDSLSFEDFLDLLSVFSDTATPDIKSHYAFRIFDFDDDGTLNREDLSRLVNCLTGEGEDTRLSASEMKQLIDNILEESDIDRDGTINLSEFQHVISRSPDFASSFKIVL

The target in the experiment is Calcium and integrin-binding protein 1 (Homo sapiens) (UniProt Q99828). Nature of the experiment: Primary qHTS for Identification of Calcium Integrin Binding Protein 1 (CIB1) Competitor (AID 1508620).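 Further: GST tagged CIB1 binding a fluorescein labelled alphaIIb integrin peptide tracer; top concentration of the series differs between compounds.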 The following applies: CIB1-GST / FITC-alphaIIb peptide fluorescence polarization; series mostly up to 114 µM. An outline of the steps:
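CIB1-GST (1 uM final) and compound incubated 15 min at room temperature before adding FITC-alphaIIb peptide tracer (100 nM final). Competition for binding read by fluorescence polarization (ex 480, em 540) after another 15 min at room temperature.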
For the compound `COCC1OC(OC(C)(C)C2CCC3(C)C=C(C4CCC5C4(C)CC(O)C4OC(C(C)(C)OC6OC(CO)C(O)C(O)C6NC(C)=O)CCC45C)CCC3O2)C(NC(C)=O)C(O)C1O` (stereo not drawn), the Potency result was “inactive”.
Then `CC/C=C\CC1C(=O)C=CC1(CCCCCCCC(=O)O)OC(C)=O` (stereo not drawn), with “inactive”; and `CC[C@@H](N)CNc1ccnc(-c2cc(-c3cnn(C)c3)ccc2O)n1`, with “inactive”.
Then `CC(=O)O[C@@H]1[C@@H](O)[C@H](C)O[C@@H](O[C@H]2[C@@H]3C=CO[C@@H](O[C@@H]4O[C@H](CO)[C@@H](O)[C@H](O)[C@H]4O)[C@@H]3[C@@]3(CO)O[C@@H]23)[C@@H]1OC(=O)/C=C/c1ccccc1`, with “inactive”; and `COc1cc2c(c(OC)c1CC=C(C)C)C[C@H](c1ccc(O)cc1O)CO2`, with “inactive”; and `COc1cc2ncnc(Nc3ccc(O)cc3)c2cc1OC`, with “inactive”.
Turning to `COc1ccccc1Oc1ccc(N(Cc2cccnc2)S(=O)(=O)CC(F)(F)F)cc1`, the Potency entry is “inactive”.
Then `Cc1ccc(NC(=O)C(=O)NC2CC(C)(C)NC(C)(C)C2)cc1`, with “inactive”.
Then `CCCCC1CCN(CCCC(=O)c2ccccc2C)CC1`, with “inactive”; and `CO[C@H]1O[C@@H]2O[C@]3(C)CC[C@H]4[C@H](C)CC[C@@H]([C@H]1C)[C@@]24OO3`, with “inactive”; and `CNC(C)C(=O)NC(C(=O)N1CCCC1c1nc(C(=O)c2ccc(F)cc2)cs1)C1CCCCC1` (stereo not drawn), with “inactive”.
Then `N#Cc1cc(F)cc(-c2nc(-c3ccccn3)no2)c1`, with “inactive”; and `C[C@@H]1O[C@@H](O[C@H]2[C@@H](OC(=O)[C@]34CCC(C)(C)CC3C3=CCC5[C@@]6(C)C[C@H](O)[C@H](O[C@@H]7O[C@H](C(=O)O)[C@@H](O)[C@H](O)[C@H]7O)[C@@](C)(C(=O)O)C6CC[C@@]5(C)[C@]3(C)CC4)OC[C@H](O)[C@@H]2O)[C@H](O)[C@H](O)[C@H]1O[C@@H]1OC[C@@H](O)[C@H](O)[C@H]1O` (stereo partly drawn), with “inactive”.
